PubChem BioAssay AID1578 (Sanford-Burnham Center for Chemical Genomics, 2009)
The whole screen tested about 290,000 compounds, of which about 3,000 (1%) were called active. The sample holds actives, similar compounds and a random draw of the others, so the mix is not that of the screen. Rule as the data show it: active = inhibition mostly above about 36% (no sharp cut-off); inactive = mostly below about 34%.

Experiment: inhibition of NOD1-driven NF-kB reporter – cell-based, luminescence, uHTS, primary screen (AID 1578);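 also: HEK-293T reporter cells stimulated with the NOD1 agonist gamma-tri-DAP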
Conditions: NOD1-driven NF-kB luciferase reporter cells, at 4 µM, hits give high values

inhibition, inactive:
Cc1ccc(C(=O)CSc2nnc3c4ccccc4nc(Cc4ccccc4)n23)cc1 -10.1%
C=CCN(Cc1cc(OC)ccc1OC)S(=O)(=O)N(C)C 3.4%
Cc1ccc(CCNC(=O)C23C[C@H]4C[C@@H](C2)CC(n2nnc(C)n2)(C4)C3)cc1 -3.3%
O=C(NCc1ccccn1)c1nc(Cn2cc([N+](=O)[O-])cn2)no1 -23.2%
Cc1ccc(-n2nc3c(=O)n(CC(=O)NCc4ccccn4)nc(C)c3c2C)cc1 -3.4%
COc1ccc(NC(=O)C(=O)NCCN2CCN(C(=O)c3ccc(C)cc3)CC2)cc1 -23%
CSc1ccccc1NC(=O)c1ccc(CN2CCOCC2)cc1 -18.3%
Cc1cc(C)nc(NS(=O)(=O)c2ccc(NC(=O)c3ccc4c(c3)OCCO4)cc2)n1 -42.8%
N#Cc1c(N)nc(SCc2ccncc2)c(C#N)c1-c1cccs1 61.6%
CCOC(=O)CSc1nc2c(sc(=S)n2Cc2ccco2)c(=O)n1-c1ccc(F)cc1 14.1%
CCCCCn1c(N)c(C#N)c2nc3ccccc3nc21 8.5%
CCOc1ccc(S(=O)(=O)N(CC)CC(=O)N2CCOCC2)cc1C -22.7%
Cc1cc(C)cc(NCc2ccncc2)c1 -8.1%
CCN(CC)CCOC(=O)c1ccc(NC(=O)c2ccc(Cl)c(S(=O)(=O)N3CCCCCC3)c2)cc1 13.1%
N#CCCn1cc(/C=C/C(=O)O)c(-c2ccc(F)cc2)n1 -31.6%
Nc1nccnc1C(=O)OCC(=O)NNC(=O)c1ccccc1 -27.6%
CC(c1ccccc1)c1nnc(NC(=O)c2ccc3c(c2)OCO3)s1 (centres undefined) 5.6%
CN(Cc1nc2ccccc2[nH]1)Cc1nc(CC2CC2)no1 -48.9%
C=CCNC(=O)c1oc2ccc(S(=O)(=O)N3CCC4(CC3)OCCO4)cc2c1C -20.9%
C(=N\Nc1nc2ccccc2[nH]1)/c1ccncc1 -22%
CC1CN(CCc2ccccc2)c2nc3c(c(=O)n(C)c(=O)n3C)n2C1 (centres undefined) -12.5%
O=C1/C(=C/c2cccc([N+](=O)[O-])c2)CSc2ccc(Cl)cc21 -12%
COc1ccc(OC)c(NC(=O)CNC(=O)Cn2cnc3sc(C)cc3c2=O)c1 -3.5%
CC(C)Oc1cccc(C(=O)C2CCCN(Cc3cnn(C(C)C)c3)C2)c1 (centres undefined) -18.3%
CCc1nc(SCC(=O)Nc2ccccc2C(=O)OC)n[nH]1 -16.5%
CCN1CCN(S(=O)(=O)c2cc(OCC(=O)NC3CCCCC3)c(C)cc2Cl)CC1 26.3%
CN=c1scc(-c2ccccc2Br)n1/N=C/c1ccc[nH]1 12.4%
O=c1cc(O)n(-c2ccccc2F)c(=S)[nH]1 0%
CCn1c(O)c(C=Nc2ccccc2)sc1=O -27.2%
Cc1ccccc1OCC(=O)N/N=C/c1ccc(N2CCOCC2)o1 -23.5%
COc1ccc2c(c1)C(=O)CC(c1ccccc1F)O2 (centres undefined) 5.9%
COc1cc(SC)ccc1C(=O)Nc1cccc(C)n1 -70%
O=[N+]([O-])c1ccc(CN2CCCCCC2)cc1 -21%
Cc1ccc(NC(=O)/C(C#N)=C/c2ccccc2C(F)(F)F)cc1 -32.5%
COC(=O)C(C)n1cnc2c(nnn2-c2ccccc2)c1=O (centres undefined) -9.8%
Cc1c(NC(=O)c2ccccc2)c(=O)n(-c2ccccc2)n1C -17.8%
Cc1nnc(NC(=O)c2nc(S(=O)(=O)Cc3ccccc3C)ncc2Cl)s1 41.7%
Cc1cc(-c2ccc([N+](=O)[O-])cc2)nc2ccccc12 -26.6%
Cc1ccc(C)c(Sc2ccc(NC(=O)CCl)cc2)c1 19.3%
O=C(CCN1CCCCO1)N1CCCC(N2CCN(c3ccc(F)cc3)CC2)C1 (centres undefined) -8.6%
COc1ccc(C(=O)C2CCCN(Cc3ccc4nonc4c3)C2)c(OC)c1 (centres undefined) -21.3%
CCC(CC)c1nnc(NC(=O)c2ccc3c(c2)OCO3)s1 -53.7%
ClC(/C=N/n1cnnc1)=C/c1ccccc1 1.7%
CCOC(=O)c1ccc(N=c2ssnc2Cl)cc1 -21.1%
O=C(Nc1ccc(S(=O)(=O)Nc2nccs2)cc1)c1ccc(N2C(=O)c3ccccc3C2=O)cc1 -25.2%
CC(=O)N(CCc1ccccc1C)Cc1cc2ccc(C)cc2[nH]c1=O -1%
COc1ccc(-c2cc(C(F)(F)F)nc(-n3cncn3)n2)cc1 18.2%
COc1cccc(-n2cnc3sc(C)cc3c2=O)c1 -25.1%
CCN(CC)CC1CCCCN1CC(=O)N1c2ccccc2C(=O)Nc2cccnc21 (centres undefined) 5.4%
Nc1nonc1-n1nnc(C(=O)N/N=C/c2ccccc2)c1CN1CCc2ccccc21 -21.6%
COc1ccc(/C=N/NC(N)=S)cc1 -8.2%
COCc1c(C(=O)OCC(=O)c2c(N)n(CC(C)C)c(=O)n(C)c2=O)oc2ccccc12 32%
CC(NS(=O)(=O)c1ccc(Br)cc1)c1ccccc1 (centres undefined) -16.8%
CCNS(=O)(=O)c1ccc(CCC(=O)Nc2cc(Cl)ccc2Oc2ccccc2)cc1 34%
Cc1cc(Oc2ccc(N)cn2)ccc1Cl 4.5%
CCC(CC)=NNC(=O)c1ccccc1OCc1ccc(F)cc1 -13.1%
CNc1ccc(/C=C2\COc3ccccc3C2=O)cc1[N+](=O)[O-] -7.1%
O=C1c2ccccc2NC(c2cccs2)N1NS(=O)(=O)c1ccccc1 (centres undefined) -22.6%
COc1ccc(NC(=O)c2cc([N+](=O)[O-])ccc2N2CCCC2)cc1 -23.7%
COc1ccc(NS(=O)(=O)c2ccc(-c3coc(C)n3)cc2)cc1 5.2%
Cc1ccc(NC(=O)CSc2nnc(C)n2CC2CCCO2)cc1 (centres undefined) -27.7%
O=C(/C=C/c1ccc(F)cc1)NC(=S)Nc1ccccc1C(=O)NC1CCCCC1 12.3%
COc1cc(O)c(C(CCN2CCOCC2)c2ccc(N(C)C)cc2)c(OC)c1 (centres undefined) 4.8%
CCCn1cccc(C(=O)Nc2ccc(OC)cc2)c1=O -3.2%
CCOC(CNc1cc(C)nc2c(-c3ccccc3OC)c(C)nn12)OCC -6.1%
CCCC1S/C(=N/N=C/c2ccc(C)cc2)N(Cc2ccc(OC)cc2)C1=O (centres undefined) 39.2%
COc1ccc(-c2csc(N3CCC(c4ccccc4)C3)n2)cc1 (centres undefined) 26.8%
O=C(Nc1ccccc1)C1=C[C@H](c2csc3ccccc23)C[C@H](OCc2ccc(CO)cc2)O1 -4.6%
Cc1cc(OCC(=O)N2CCN(c3ccccc3)CC2)c2c(C)cc(=O)oc2c1 -49.6%
Cc1cnc(CN(C)Cc2nc(Cc3cccc(C(F)(F)F)c3)no2)[nH]1 -15.7%
C=CCNc1nc(C(=O)OCC(=O)c2ccc(C)c([N+](=O)[O-])c2)cs1 -31.1%
C/C(=N\NC(=O)COc1ccc(C(C)(C)C)cc1)c1ccc(-n2ccnc2)cc1 -48%
Cc1ccc(OCC(=O)N2CCc3ccccc3C2)cc1 4.6%
COc1ccc(CCn2ccc(O)c(Cc3ccc(Cl)cc3Cl)c2=O)cc1OC -2.8%
CCOc1ccc2c(c1)OC(c1ccccc1)(C(F)(F)F)NC2=O (centres undefined) -42.1%
CC(=O)N1c2ccc(S(=O)(=O)N3CCC(C(=O)Nc4cccc(C)c4)CC3)cc2CC1C (centres undefined) -24.4%
O=C(NCc1ccccc1)c1ccc2nccnc2c1 2%
CCOC(=O)CSC1=NN2CCS(=O)(=O)N=C2S1 -12.9%
CCOC(=O)CN1C(=O)S/C(=C/c2ccco2)C1=O -37.3%
Cc1cccc(Cc2nnc(CCC(=O)N(C)Cc3ccncc3C)o2)c1 -15.4%
CCn1c(SCC(=O)Nc2nc(C)c(C)s2)nnc1-c1ccco1 4.8%

inhibition, active:
Cc1cnc(NC(=O)c2sc3ccccc3c2Cl)s1 105%
Oc1c(Br)cc(Br)cc1C=NCc1ccc(F)cc1 64.2%
CCOC(=O)c1ccc2ncc(C(=O)OCC)c(Nc3ccc(N4CCOCC4)cc3)c2c1 107%
O=C(CCS(=O)(=O)Cc1ccccc1)Nc1nncs1 103%
CCOC(=O)C1=C(C)N=C2c3ccccc3C(=O)C2C1c1ccc(Br)cc1 (centres undefined) 72.4%
CC(C)c1ccccc1OCC(=O)Nc1ccc2[nH]ncc2c1 47.7%
CCn1c2ccccc2c2cc(C3C(C#N)=C(N)Oc4n[nH]c(COC)c43)ccc21 (centres undefined) 54.9%
CC(=O)c1cc2c(cc1NC(=O)CCC1CCCC1)OCO2 71.2%
O=C(CSc1ccccn1)Nc1nonc1[N+](=O)[O-] 57.6%
O=C(CCc1[nH]c2ccccc2c1Sc1ccccc1)NCCO 91.3%
Oc1[nH]c(=S)sc1/C=C1\C(c2ccccc2)=Nc2ccccc21 72.5%
CN(CCO)c1ccc(/C=N/Nc2nncc3ccccc23)cc1 57.1%
COCCCn1c(SCCc2ccccc2)nc2cc(OC)c(OC)cc2c1=N 49.8%
CCOc1ccc2c(c1)OC(c1ccc(C)cc1)(C(F)(F)F)NC2=O (centres undefined) 101%
Cc1ccc(-c2nc(CS(=O)CC(=O)NC(C)CCc3ccccc3)c(C)o2)cc1 (centres undefined) 41.4%
C#CC(=O)N(c1ccc(OC)cc1OC)C(C(=O)NC1CCCC1)c1cccs1 (centres undefined) 74.7%
CCOC(=O)Cn1cc(/C=N/NC(=O)c2cc3ccccc3o2)c2ccccc21 35.8%
CCc1ccc(C2=NNC(=Nc3cccc(S(=O)(=O)N(C)C)c3)SC2)cc1 72.3%
